Most compounds without a hit are left out; they make up all but 5.7% or so of the library.
PI5P4Ka inh: qHTS for Inhibitors of phosphatidylinositol 5-phosphate 4-kinase (PI5P4K). AID 652105, 2013. PI5P4Kalpha enzyme, ADP-Glo luminescence, 60 min; hits give low values. max response, %. 330,000 tested, 1.2% active; active = max response of -50% or lower; inconclusive = between -30% and -50%; inactive = -30% or higher; also: value at the top dose of about 77 µM; % is scaled to controls: 0 for no effect and ±100 for the full control effect
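PI5P4Kalpha ADP-Glo assay; 5 microM ATP final; 60 min RT reaction; HEPES pH 7.4/EGTA/CHAPS, 5% DMSO; controls lacking substrate or enzyme; luminescent end-point.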
HP1b binding inh: HTS for Inhibitors of HP1-beta Chromodomain Interactions with Methylated Histone Tails. Chromobox protein homolog 1 (Homo sapiens), P83916. AlphaScreen HP1-beta / biotin-H3K9me3 peptide binding. Potency, µM (top dose mostly 114 µM), without a hit: at the top dose activity change, negative = inhibition, most hits filed as inhibitors. 390,000 tested, 0.56% active; also: potency is read from the fitted curve at half-maximal effect; nearly all actives have a fitted effect of over 70% in size
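Compound inhibition of the preformed complex between 50 nM HP1-beta and 50 nM biotinylated H3K9me3 peptide was read by AlphaScreen. Buffer was PBS pH 7.4 with 0.01% Tween-20. Incubations ran 30 min at room temperature, with 10 ug/mL donor/acceptor beads.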
KDM4E inh: qHTS Assay for Inhibitors of Human Jumonji Domain Containing 2E (JMJD2E) | 230,000 tested, 1.6% active | Potency, µM (series often up to 57.1 µM), without a hit: top-dose activity change, negative = inhibition, most hits filed as inhibitors | AID 2147, 2009 | JMJD2E catalytic domain, FDH-coupled NADH fluorescence (FDH is formaldehyde dehydrogenase); active = well fitted inhibition curve with a large enough effect, not every such curve was filed as active; inconclusive = small, poorly fitted or top-dose-only effect, or another doubt; inactive = no such curve, though single readings can be large or run the other way;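 also: potency is read from the fitted curve at half-maximal effect; 0% = wells with enzyme and -100% = buffer wells without enzyme; nearly all actives have a fitted effect of over 50% in size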
BAZ2B block: qHTS Assay for Inhibitors of BAZ2B. Bromodomain adjacent to zinc finger domain protein 2B (Homo sapiens), Q9UIF8. AlphaScreen BAZ2B-H3K14Ac peptide displacement. AID 504333, 2011. 360,000 tested, 4.4% active. Potency, µM (top dose mostly 114 µM), for inactives: at the highest dose activity change, negative = inhibition, hits mostly inhibitors; also: potency is read from the fitted curve at half-maximal effect; % is scaled to controls: 0 for no effect and ±100 for the full control effect; nearly all actives have a fitted effect of over 60% in size
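Inhibition is scored as reduced AlphaScreen emission. The BAZ2B/b-H3(5-23)K14Ac complex (50 nM each) in PBS pH 7.4, 0.01% Tween-20 meets compound (up to 110 uM) for 30 min at RT before bead addition.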
L3MBTL1 block: qHTS Assay for the Inhibitors of L3MBTL1. 230,000 tested, 0.66% active. AlphaScreen L3MBTL1–H3K9me1 peptide binding. Potency, µM (titrated, usually from 57.1 µM), for inactives: top-dose activity, negative = inhibition, usual class: inhibitors; also: potency is read from the fitted curve at half-maximal effect; % is scaled to controls: 0 for no effect and ±100 for the full control effect; nearly all actives have a fitted effect of over 60% in size
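AlphaScreen proximity signal between nickel-chelate acceptor and streptavidin donor beads (final 10 ug/mL) reports binding of 50 nM L3MBTL1 to 75 nM biotin-H3 K9me1 peptide; complex incubated with compounds 30 min at room temperature; cefsulodin titration as control.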
JMJD2A Tudor inh: qHTS Assay for Inhibitors of JMJD2A-Tudor Domain. Lysine-specific demethylase 4A (Homo sapiens), O75164. AlphaScreen JMJD2A-Tudor / H3K4me3 peptide binding. Potency, µM (top dose mostly 114 µM), without a hit: top-dose activity change, negative = inhibition, hits mostly inhibitors. 390,000 tested, 4.4% active; also: potency is read from the fitted curve at half-maximal effect; % is scaled to controls: 0 for no effect and ±100 for the full control effect; nearly all actives have a fitted effect of over 50% in size
Active calls of the source: *; [ ] = dose if it differs, or a comment. Unless noted, calls follow the shape of the dose curve; as a rule, active = well fitted inhibition curve with a large enough effect; inconclusive = small, poorly fitted or top-dose-only effect; inactive = no such curve, though single readings can be large or run the other way.

What do the screens show for `CCCC(=O)c1ccc(N2CCC(C)CC2)c(F)c1`?
PI5P4Ka inh: -1; HP1b binding inh: 62%; KDM4E inh: 3%; BAZ2B block: 76%; L3MBTL1 block: 28%; JMJD2A Tudor inh: 82%

What do the screens show for `Cc1ccc(C(=O)C2=C(O)C(=O)N(Cc3cccnc3)C2c2ccc(Cl)cc2)o1` (stereo unspecified)?
PI5P4Ka inh: 6; HP1b binding inh: -9%; BAZ2B block: 11%; JMJD2A Tudor inh: -14%

How did COc1ccc(NC2CCCN(C(=O)CSc3ccncc3)C2)cc1 (stereo unspecified) do in these assays?
PI5P4Ka inh: -5; HP1b binding inh: -6%; BAZ2B block: 50µM*; JMJD2A Tudor inh: -26%

Results for O=C(NCCN1CCCC1)c1ccc2c(c1)N(Cc1ccccc1)C(=O)c1ccccc1S2(=O)=O ?
PI5P4Ka inh: 2; HP1b binding inh: 32%; BAZ2B block: -22%; JMJD2A Tudor inh: -24%

Results for Cc1cc(C(=O)N2CCCC(N3CCN(c4ccccc4C)CC3)C2)no1 (stereo unspecified) ?
PI5P4Ka inh: 0

What do the screens show for `CCCn1c(N)c(C(=O)CSc2nnc3ccccn23)c(=O)n(C)c1=O`?
PI5P4Ka inh: 11; HP1b binding inh: 22%; BAZ2B block: 3%; L3MBTL1 block: -9%; JMJD2A Tudor inh: -5%

What do the screens show for `O=C(O)CC/C(=C\c1ccc(N2CCOCC2)c([N+](=O)[O-])c1)c1nc2ccccc2s1`?
PI5P4Ka inh: 1; HP1b binding inh: -11%; KDM4E inh: -1%; BAZ2B block: 35µM*; L3MBTL1 block: -14%; JMJD2A Tudor inh: inconclusive

How did COc1ccc(C2Nc3ccccc3C(=O)N2Cc2cccc3ccccc23)cc1COc1ccc(NC(C)=O)cc1 (stereo unspecified) do in these assays?
JMJD2A Tudor inh: 79µM*

How did COc1cc(/C=C2\SC(=O)NC2=O)ccc1Oc1ccc([N+](=O)[O-])cc1[N+](=O)[O-] do in these assays?
PI5P4Ka inh: 3; HP1b binding inh: inconclusive; KDM4E inh: -6%; BAZ2B block: 45µM*; L3MBTL1 block: -15%; JMJD2A Tudor inh: 35µM*

Results for COc1ccccc1NC(=O)CSCc1ccc([N+](=O)[O-])cc1 ?
PI5P4Ka inh: -5; HP1b binding inh: -8%; KDM4E inh: 4%; BAZ2B block: -19%; L3MBTL1 block: -8%; JMJD2A Tudor inh: -21%

Results for C=CCn1c(-c2cccc(OC)c2OC)n[nH]c1=S ?
PI5P4Ka inh: -7; HP1b binding inh: 31%; KDM4E inh: 2%; BAZ2B block: -29%; L3MBTL1 block: -3%; JMJD2A Tudor inh: 7.9µM*

How did COc1ccc(NS(=O)(=O)c2cnc(N)nc2)cc1Cl do in these assays?
HP1b binding inh: 31%[57 µM]; BAZ2B block: -3%; JMJD2A Tudor inh: 50µM*

What do the screens show for `CC(=O)Nc1ccc(C2=NN(C)C(=NCc3ccccc3)SC2)cc1`?
PI5P4Ka inh: inconclusive; HP1b binding inh: -11%; KDM4E inh: -8%; L3MBTL1 block: -15%; JMJD2A Tudor inh: 45µM*

How did CC(Cc1nnc(N)s1)c1ccccc1 (stereo unspecified) do in these assays?
PI5P4Ka inh: -5; HP1b binding inh: -15%; BAZ2B block: 11%; L3MBTL1 block: -1%; JMJD2A Tudor inh: -11%

How did COc1ccc(N2CCN(C(=O)c3cn(C4CCCCC4)c(=O)c4c3c3ccccc3n4C)CC2)cc1 do in these assays?
HP1b binding inh: inconclusive; BAZ2B block: 7.1µM*; JMJD2A Tudor inh: inconclusive

How did CC(C)Cn1c(-c2ccccc2F)n[nH]c1=S do in these assays?
PI5P4Ka inh: 1; HP1b binding inh: -14%; KDM4E inh: inconclusive; BAZ2B block: 16%; JMJD2A Tudor inh: 4µM*

Results for CCC1CCCCN1C(=O)c1c[nH]c2ccc(S(=O)(=O)Nc3cccc(OC)c3)cc2c1=O (stereo unspecified) ?
HP1b binding inh: -16%; BAZ2B block: -6%; JMJD2A Tudor inh: -17%

Bioassay records from PubChem.
